# VACV mCherry inh – vaccinia inhibition (mCherry reporter); 310,000 compounds, 0.63% hits; Vaccinia virus mCherry reporter infection, fluorescence; Potency, µM (highest dose often 36.5 µM), inactives show top-dose activity change, negative = inhibition, actives largely listed as inhibitors; calls by dose curve; tested in A549 cells; also: potency is read from the fitted curve at half-maximal effect; nearly all actives have a fitted effect of over 35% in size
# HCV inhibitor – inhibitors of hepatitis C virus infection | Huh7.5.1 HCVcc-Cre infection, luciferase reporter, 44 h | Potency, µM (titrated, usually from 41.8 µM), without a hit: at the highest dose activity change, negative = inhibition, usual class: inhibitors | 340,000 compounds, 3.4% hits | AID 651820; active = well fitted inhibition curve with a large enough effect; inconclusive = small, poorly fitted or top-dose-only effect, or another doubt; inactive = no such curve, though single readings can be large or run the other way; also: potency is read from the fitted curve at half-maximal effect
#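 HCVcc-Cre virus at an moi near 0.5 was added right after compound to cells cultured 4 h from seeding (1,000 cells/well). Luciferase activity was determined 44 h later, 15 min after substrate addition at RT.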
# HCMV antiviral – human cytomegalovirus inhibition | HFF cells, HCMV-luciferase reporter, 72 h; stronger effect = lower value | activity change, negative = inhibition, % at 57.5 µM | 410,000 compounds, 4.5% hits | AID 1259415; in the data active = activity change below about -60%; inconclusive = no clear call, values can overlap the other calls; inactive = above about -39%
#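 Steps: HFFs plated, 16 h 37C; compounds added; HCMV-luciferase added to MOI 1 PFU/cell; 72 h 37C; OneGlo reagent, 5 min room temperature; luminescence read, normalized to controls.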
# FMDV antiviral – foot and mouth disease virus antiviral activity | FMDV antiviral cell-based qHTS | Potency, µM (highest dose often 57.9 µM), without a hit: top-dose activity change, negative = inhibition, actives largely listed as inhibitors | 410,000 compounds, 1.2% hits | AID 1159524; calls by dose curve; tested in HEK293T cells; also: read-out not given here; potency is read from the fitted curve at half-maximal effect; nearly all actives have a fitted effect of over 45% in size
# Vaccinia Venus – vaccinia inhibition (Venus reporter). AID 720580. 330,000 compounds, 0.46% hits. Vaccinia virus Venus reporter expression, fluorescence. Potency, µM (top dose mostly 36.5 µM), inactives show at the highest dose activity change, negative = inhibition, usual class: inhibitors; calls by dose curve; tested in A549 cells; also: potency is read from the fitted curve at half-maximal effect; nearly all actives have a fitted effect of over 30% in size
# Numbers without * were called inactive; i = inactive; ? = inconclusive; / = no result given; [ ] = another dose, or the depositor's remark. This is a sample that favours compounds with a hit; in the whole collection about 7.3% have one here. % is scaled to controls: 0 for no effect and ±100 for the full control effect.
SMILES,VACV mCherry inh,HCV inhibitor,HCMV antiviral,FMDV antiviral,Vaccinia Venus
COc1ccc(CC(=O)NCC(c2cccs2)S(=O)(=O)c2ccc(Cl)cc2)cc1 (stereo unspecified),-4.6%[7.34 µM],/,?,-13.1%,-5.0%[7.34 µM]
NNC(=O)c1csc(-c2ccccc2)n1,-8.6%,6.5%,12.4,23.7%,-8.6%
O=C(Nc1ccn(Cc2ccccc2F)n1)c1ccc(COc2ccccc2Cl)cc1,?,15.8µM*,-97.6*,?,?
C=CC[n+]1ccc(/C=C2\C=Cc3cc(C)ccc3N2CC)c2ccccc21,/,2.51µM*,/,35.5µM*,/
O=C(CCl)N1N=C(c2cccs2)CC1c1ccco1 (stereo unspecified),?,?,-97.4*,15.8µM*,-21.0%
COc1ccccc1-n1cnnc1SCC(=O)Nc1cccc(S(=O)(=O)N2CCCCC2)c1,/,9.3%,-67.9*,/,/
C/C(=N\NC(=O)Cc1ccc(Cl)cc1)c1ccccc1O,?,?,-67.2*,15.2%,-3.8%
COc1ccc(CNC(=O)CCS(=O)(=O)c2cc(Br)cc3c2N(C(=O)C2CC2)CC3)cc1,-4.7%,/,-1.1,17.1%,-3.0%
CN(C)C(CNC(=O)c1ccc2c(=O)n(-c3ccccc3F)c(=S)[nH]c2c1)Cc1ccccc1 (stereo unspecified),-4.9%,2.24µM*,55.7,-12.4%,-6.2%
COc1ccc(C(CNC(=O)c2oc3ccc(OC)cc3c2C)N2CCCC2)cc1 (stereo unspecified),-26.4%,?,-15.7,-12.3%,-20.6%
CCOC(=O)c1ccc(NC(=O)Cc2ccc(-n3c(CC)nc4cccnc43)cc2)cc1,-16.1%,/,0.0,-15.6%,-6.3%
O=C(NCc1cc(F)cc(F)c1)[C@H]1[C@H](CO)[C@H]2Cn3c(cccc3=O)[C@@H]1N2C(=O)c1ccccn1,/,/,-10.2,/,/
CCc1ccccc1NC(=O)c1ccc2[nH]c(C)c(C)c2c1,-22.7%,/,82.8,35.6%,-18.5%
OCCN1CCN(C2CCC(c3ccc(F)cc3)c3ccc(F)cc32)CC1 (stereo unspecified),?,3.98µM*,?,?,?
CCCNC(=O)Cn1nc(-c2ccc(C)c(C)c2)c2cnc3ccc(OC)cc3c21,-24.5%,/,-0.7,15.3%,-25.2%
COc1ccc(C(CNC(=O)c2oc3ccc(Br)cc3c2C)N2CCCCC2)cc1 (stereo unspecified),-11.6%,12.6µM*,-32.9,-26.9%,5.3%
COc1cccc(/C=C/c2nc3ccccc3nc2/C=C/c2cccc(OC)c2OC)c1OC,-14.4%,/,/,/,-6.2%
CCN1CCCC1CNC(=O)c1ccc2c(c1)NC(=O)/C(=C\c1ccc(C)cc1)S2 (stereo unspecified),/,6.31µM*,-37.4,-3.2%,/
CCOc1ccc(NC(=O)CN2CCSc3ccc(S(=O)(=O)N4CCCC4)cc32)cc1,-13.9%,/,?,-1.2%,-8.6%
CCN(CC(=O)NCc1cccs1)C(=O)/C=C/c1ccc(OC)cc1OC,-8.9%,20µM*,-9.3,21.9%,-20.6%
CCn1cc2nc(SCc3ccc(F)cc3)n(CCc3ccccc3)c(=O)c2n1,-26.4%,/,-21.4,-0.2%,-16.1%
CCOC(=O)C1=C(C)N(c2ccc(OC)cc2)C(=O)/C1=C\c1ccc(O)c(OCC)c1,/,-1.7%,-23.6,?,/
COc1ccc(-c2[nH]ncc2CN2CCC(C(=O)N3CCOCC3)CC2)c(F)c1,-8.6%,9.5%,-62.9*,-5.1%,-9.0%
CCCOc1ccc(CNC(=O)C2CCCN(c3nc4c(C)cc(C)cc4s3)C2)cc1 (stereo unspecified),-20.0%,/,-23.9,-25.2%,-21.2%
Cc1ccc(C2(c3noc(CN4CCC(c5ccncc5)CC4)n3)CCCC2)cc1,i,10µM*,?,-25.8%,-5.6%
SMILES,VACV mCherry inh,HCV inhibitor,HCMV antiviral,FMDV antiviral,Vaccinia Venus
O=C(O)c1cccc(NC(=O)c2ccccc2NC(=O)c2ccccc2F)c1,-15.4%,0.891µM*,33.4,-26.0%,-17.8%
CCOc1ccc(C(=O)/C=C/c2ccc(OC)c(OC)c2)cc1,-21.9%,?,102.1,?,-20.3%
Cc1ccc(OCCn2cnc3c2c(=O)n(C)c(=O)n3C)cc1,i,3.55µM*,-76.1*,?,-14.9%
CCCN1C2=NS(=O)(=O)CCN2c2ccccc21,/,20.2%,-101.4*,-9.5%,-6.6%
O=C(c1ccc(Cn2c(=S)[nH]c3ccccc3c2=O)cc1)N1CCN(c2ccccn2)CC1,-23.9%,11.2µM*,-65.3*,?,?
O=C(c1ccc2c(=O)n(Cc3ccc(Cl)cc3)c(=S)[nH]c2c1)N1CCCC1,/,13.3%,29.4,-18.0%,/
Cc1cc(-c2ccc(C)c(S(=O)(=O)NCc3ccc(Br)cc3)c2)on1,/,?,-64.2*,-7.0%,/
Cc1[nH]c2c(C(F)(F)F)cccc2c1CCN,/,0.9%,51.3,-19.0%,-9.3%
CCOc1ccc2[nH]c(=O)c(CN(CCN3CCCC3)C(=S)Nc3ccccc3OCC)cc2c1,/,?,-63.6*,-16.2%,/
O=C(C1CCN(S(=O)(=O)c2cccnc2)CC1)N1CCN(c2ccc(Cl)cc2)CC1,/,?,-90.0*,?,/

# Source: PubChem BioAssay
